This note sets out measurements from PubChem BioAssay.

Assay [1] can be described thus: antimalarial activity against Dd2 strain (AID 2302;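 active = growth inhibition above 50% at the single 2 µM test dose, taken to imply half-maximal potency below 2 µM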;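 note: 0% = DMSO untreated growth and 100% = chloroquine plus artemisinin killed control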). To be noted: P. falciparum Dd2 in RBCs, LDH growth readout, 72 h; at 2 µM; active compounds read high.
A short description of assay [2]: human hepatoma cell viability loss – ATP luminescence, cytotoxicity control for P. falciparum antimalarial project, primary screen (AID 2303;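 active = inhibition above 50%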;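 note: 0% = DMSO wells and 100% = digitonin-killed cells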). The note with it: HepG2 viability, 24-48 h, at 10 µM, active compounds read high.
In assay [3] the target is L-lactate dehydrogenase (Plasmodium falciparum (isolate CDC / Honduras)) (UniProt Q27743). Put plainly: PfLDH activity inhibition – cell lysate, 3D7 strain, counter-screen for P. falciparum growth inhibition project (AID 2304).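 Note: 0% = vehicle and 100% = reference inhibitor.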 To be noted: P. falciparum 3D7 crude extract, LDH APAD/NBT absorbance; at 2 µM; active compounds read high.
The nature of assay [4]: inhibition of 3D7 malaria parasite growth – strain 3D7 (AID 2306).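 Note: 0% = DMSO wells and 100% = chloroquine plus artemisinin control wells.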 To be noted: P. falciparum 3D7 erythrocytic growth, LDH absorbance, 72 h; at 2 µM; active compounds read high.
Assay [5] deals with Calcium-dependent protein kinase 1 (Plasmodium falciparum (isolate 3D7)) (UniProt P62344). Put plainly: PfCDPK1 kinase inhibitors, biochemical, TCAMS library (AID 1159585; cut-off not given, nearly all actives have IC50 up to about 0.98 µM;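 note: inhibitors leave more ATP so luminescence rises with inhibition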). The note with it: recombinant PfCDPK1, Kinase-Glo ATP depletion luminescence. In general terms: Kinase-Glo reads ATP consumption through a luciferase reaction.
Assay [6] deals with Plasmodium falciparum protein kinase 6 (PK6, PF3D7_1337100) (UniProt Q8IDW1). Put plainly: PfPK6 kinase inhibitors, biochemical, TCAMS library (AID 1159586). To be noted: recombinant PfPK6, Kinase-Glo ATP depletion luminescence.
Assay [7] addresses Protein kinase 7 (PK7), Plasmodium falciparum 3D7 (PF3D7_0213400) (UniProt Q7YTF7). Put plainly: inhibition of Plasmodium PK7 catalytic activity – biochemical, TCAMS antimalarial set, Kinase-Glo luminescence (AID 1159587). To be noted: recombinant PfPK7, Kinase-Glo ATP depletion luminescence.
In assay [8] the target is Calcium-dependent protein kinase 4 (Plasmodium falciparum (isolate 3D7)) (UniProt Q8IBS5). Put plainly: PfCDPK4 kinase inhibitors, biochemical, TCAMS library (AID 1159588; cut-off not given, nearly all actives have IC50 up to about 0.91 µM). The note with it: recombinant PfCDPK4, Kinase-Glo ATP depletion luminescence.

A number with no mark means an inactive call. For part of these data: Potency and affinity values are given separately. The source made the active and inactive calls. Unless noted, the rule behind the calls is not given here.

Calcium-dependent protein kinase 4 (Plasmodium falciparum (isolate 3D7)), sequence (Q8IBS5 whole entry, looked up): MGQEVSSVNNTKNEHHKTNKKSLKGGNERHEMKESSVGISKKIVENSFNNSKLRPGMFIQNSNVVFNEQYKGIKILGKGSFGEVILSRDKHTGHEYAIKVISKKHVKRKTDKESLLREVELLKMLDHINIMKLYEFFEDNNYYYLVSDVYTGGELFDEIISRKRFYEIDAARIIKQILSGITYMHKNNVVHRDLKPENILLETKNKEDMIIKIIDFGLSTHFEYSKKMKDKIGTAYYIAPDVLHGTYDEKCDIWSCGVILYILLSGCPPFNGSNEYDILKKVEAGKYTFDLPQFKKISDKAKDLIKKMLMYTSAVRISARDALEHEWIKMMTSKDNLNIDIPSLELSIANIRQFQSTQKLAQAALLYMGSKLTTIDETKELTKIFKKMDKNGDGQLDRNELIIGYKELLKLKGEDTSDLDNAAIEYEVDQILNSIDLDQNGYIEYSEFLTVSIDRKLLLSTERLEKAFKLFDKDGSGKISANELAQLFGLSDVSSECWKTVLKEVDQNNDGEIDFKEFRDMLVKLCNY
L-lactate dehydrogenase (Plasmodium falciparum (isolate CDC / Honduras)), sequence (Q27743 whole entry, looked up): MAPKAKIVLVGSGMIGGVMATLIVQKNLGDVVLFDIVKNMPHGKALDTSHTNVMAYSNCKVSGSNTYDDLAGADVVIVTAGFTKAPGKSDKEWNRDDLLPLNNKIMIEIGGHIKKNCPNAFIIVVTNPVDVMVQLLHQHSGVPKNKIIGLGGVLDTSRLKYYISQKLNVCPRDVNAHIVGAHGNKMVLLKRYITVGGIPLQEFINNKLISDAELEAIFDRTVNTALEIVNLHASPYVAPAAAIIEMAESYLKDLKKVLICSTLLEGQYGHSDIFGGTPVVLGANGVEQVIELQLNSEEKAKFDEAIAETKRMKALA
Plasmodium falciparum protein kinase 6 (PK6, PF3D7_1337100), sequence (Q8IDW1 1-305): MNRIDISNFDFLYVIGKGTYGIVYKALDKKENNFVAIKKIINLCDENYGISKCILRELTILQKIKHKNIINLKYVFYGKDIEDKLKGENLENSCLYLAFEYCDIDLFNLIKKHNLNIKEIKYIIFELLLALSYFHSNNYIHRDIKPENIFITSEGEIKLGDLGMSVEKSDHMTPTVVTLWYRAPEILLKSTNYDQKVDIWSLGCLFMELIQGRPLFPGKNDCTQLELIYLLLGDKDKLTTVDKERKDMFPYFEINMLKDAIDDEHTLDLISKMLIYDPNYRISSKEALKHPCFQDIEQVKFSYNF
Calcium-dependent protein kinase 1 (Plasmodium falciparum (isolate 3D7)), sequence (P62344 whole entry, looked up): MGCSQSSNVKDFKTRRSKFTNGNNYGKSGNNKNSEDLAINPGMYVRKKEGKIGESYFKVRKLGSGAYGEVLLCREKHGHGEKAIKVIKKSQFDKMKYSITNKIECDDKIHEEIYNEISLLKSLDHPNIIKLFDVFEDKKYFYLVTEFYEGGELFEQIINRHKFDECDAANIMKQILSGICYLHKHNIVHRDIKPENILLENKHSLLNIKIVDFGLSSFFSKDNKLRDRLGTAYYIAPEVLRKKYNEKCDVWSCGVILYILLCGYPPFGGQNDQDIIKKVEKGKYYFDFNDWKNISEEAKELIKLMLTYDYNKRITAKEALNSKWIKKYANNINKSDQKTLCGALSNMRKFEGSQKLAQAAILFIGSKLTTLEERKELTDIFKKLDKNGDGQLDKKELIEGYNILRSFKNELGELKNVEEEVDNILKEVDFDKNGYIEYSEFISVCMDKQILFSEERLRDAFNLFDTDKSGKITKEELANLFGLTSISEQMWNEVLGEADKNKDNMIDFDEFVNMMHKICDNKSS
Protein kinase 7 (PK7), Plasmodium falciparum 3D7 (PF3D7_0213400), sequence (Q7YTF7 1-343): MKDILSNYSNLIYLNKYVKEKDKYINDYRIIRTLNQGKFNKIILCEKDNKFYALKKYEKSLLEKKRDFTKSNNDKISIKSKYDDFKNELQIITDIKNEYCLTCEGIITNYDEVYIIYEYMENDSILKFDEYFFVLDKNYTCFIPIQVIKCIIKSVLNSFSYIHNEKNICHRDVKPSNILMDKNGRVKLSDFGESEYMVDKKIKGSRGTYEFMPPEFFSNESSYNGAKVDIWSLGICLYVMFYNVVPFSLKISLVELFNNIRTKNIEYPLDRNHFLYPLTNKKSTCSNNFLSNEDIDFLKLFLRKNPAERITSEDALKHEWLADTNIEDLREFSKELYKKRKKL

One may read the inhibition as the change of the read-out against control, counted positive when it falls. Take `O=C(NCc1cccc2ccccc12)[C@@H]1CCCN1C(=O)c1ccc(O)c(-c2ccc(Cl)c(Cl)c2)c1`: the growth inhibition in assay [1] is 71% (active); in assay [4], 98% (active). Besides, the inhibition was -4% in assay [2] and 2% in assay [3]. Besides, the result in assay [5], in assay [6], in assay [7] and in assay [8] was inactive.

Consider `COc1ccc(S(=O)(=O)NC2CCN(c3cc(C)nc(Nc4cccc(C#N)c4)n3)CC2)cc1`, for which the values for the growth inhibition in assay [1] and in assay [4] were 55% (active) and 88% (active), respectively. The results for the inhibition in assay [2] and in assay [3] were 9% and -4%, respectively. Further, the result in assay [5], in assay [6], in assay [7] and in assay [8] was inactive.

On to `CC(C)CCNC(=O)C1Cc2c([nH]c3ccc(Br)cc23)C2(CCN(CCc3ccccc3)CC2)N1` (centres undefined), for which the growth inhibition is 61% (active) in assay [1] and 101% (active) in assay [4]. For the same molecule, the inhibition is 25% in assay [2] and 2% in assay [3]. Also, the outcome in assay [5], in assay [6], in assay [7] and in assay [8] was inactive.

Take `OCCN1CCN(Cc2cccc(-c3ccc(-c4nc5ccc(C(F)(F)F)cc5[nH]4)s3)c2)CC1`: the values for the growth inhibition in assay [1] and in assay [4] were 98% (active) and 101% (active), respectively. The inhibition in assay [2] was 42%; in assay [3], -5%. Further, the result in assay [5], in assay [6], in assay [7] and in assay [8] was inactive.

Turning to `CC(=O)Nc1ccc(C(=O)NC2CCN(c3ccnc4cc(Cl)ccc34)CC2)cc1`, the growth inhibition is 99% (active) in assay [1] and 101% (active) in assay [4]. The inhibition in assay [2] was 5%; in assay [3], -4%. Also, the outcome in assay [5], in assay [6], in assay [7] and in assay [8] was inactive.

`Cc1nc(-c2ccc(C(F)(F)F)cn2)sc1C(=O)N1CCc2cc3nccc(N4CCN5CCC[C@H]5C4)c3cc21`: the growth inhibition in assay [1] is 72% (active); in assay [4], 100% (active). Also, the values for the inhibition in assay [2] and in assay [3] were 5% and 0%, respectively. Also, the result in assay [5], in assay [6], in assay [7] and in assay [8] was inactive.

Turning to `NC(=O)c1ccccc1OCC(=O)Nc1ccc(-c2cccc(-c3nc4ccc(C(F)(F)F)cc4[nH]3)c2)cc1`, the growth inhibition in assay [1] was 11%; in assay [4], 100% (active). In addition, the inhibition is 51% (active) in assay [2] and -8% in assay [3]. For the same molecule, the result in assay [5], in assay [6], in assay [7] and in assay [8] was inactive.

On to `O=C(O)C[C@H](NC(=O)c1cc(-c2ccc3c(c2)OCO3)no1)C(=O)O` (tested in a mixture with another compound), for which the growth inhibition is -3% in assay [1] and 98% (active) in assay [4]. Moreover, the inhibition is -4% in assay [2] and -2% in assay [3]. The result in assay [5], in assay [6], in assay [7] and in assay [8] was inactive.

In the case of `COc1ccc2nc(-c3cccc(C)n3)nc(Nc3ccncc3)c2c1`, the growth inhibition in assay [1] is 42%; in assay [4], 101% (active). For the same molecule, the inhibition in assay [2] was -1%; in assay [3] it was -3%. Besides, the result in assay [5], in assay [6], in assay [7] and in assay [8] was inactive.

`COc1cc(Nc2ccnc3cc(-c4ccncc4)ccc23)cc(OC)c1OC`: the growth inhibition in assay [1] is 39%; in assay [4] it was 89% (active). Further, the inhibition in assay [2] is 9%; in assay [3] it was 0%. Besides, the result in assay [5], in assay [6], in assay [7] and in assay [8] was inactive.

As for `CC[C@H](NC(=O)c1c(N)c(-c2sccc2Cl)nc2ccccc12)c1ccccc1`, the growth inhibition in assay [1] was 92% (active); in assay [4], 99% (active). Moreover, the results for the inhibition in assay [2] and in assay [3] were 0% and -4%, respectively. Besides, the outcome in assay [5], in assay [6], in assay [7] and in assay [8] was inactive.

For the molecule `COc1ccc(S(=O)(=O)N2CCC3(CC2)OCC(=O)NC3c2ccc(Cl)c(Cl)c2)cc1` (centres undefined), the growth inhibition in assay [1] was 44%; in assay [4] it was 91% (active). The inhibition is -4% in assay [2] and -2% in assay [3]. Also, the result in assay [5], in assay [6], in assay [7] and in assay [8] was inactive.

In the case of `O=C(N[C@H]1CCN(Cc2ccc(OC3CCN(Cc4ccccc4)CC3)cc2)C1)c1ccc(Cl)c(Cl)c1`, the growth inhibition in assay [1] is 6%; in assay [4], 90% (active). The figures for the inhibition in assay [2] and in assay [3] were 37% and 1%, respectively. Moreover, the outcome in assay [5], in assay [6], in assay [7] and in assay [8] was inactive.

In the case of `COc1nc2c(CCN3CC[C@H](NCc4cc(C#N)c5c(c4)OCCO5)[C@H](O)C3)ccnc2cc1F`, the results for the growth inhibition in assay [1] and in assay [4] were 41% and 95% (active), respectively. For the same molecule, the inhibition was 18% in assay [2] and -3% in assay [3]. Moreover, the result in assay [5], in assay [6], in assay [7] and in assay [8] was inactive.

As for `O=S(=O)(NCCN1CCCC1)c1ccc(-c2cccc(CNCc3ccccc3)c2)s1`, the results for the growth inhibition in assay [1] and in assay [4] were 43% and 94% (active), respectively. Also, the inhibition was 44% in assay [2] and 0% in assay [3]. In addition, the outcome in assay [5], in assay [6], in assay [7] and in assay [8] was inactive.

In the case of `Cc1c(CNCCCNc2nc3ccccc3[nH]2)[nH]c2cc(Cl)cc(Cl)c12`, the figures for the growth inhibition in assay [1] and in assay [4] were -1% and 101% (active), respectively. The values for the inhibition in assay [2] and in assay [3] were 59% (active) and -6%, respectively. For the same molecule, the result in assay [5], in assay [6], in assay [7] and in assay [8] was inactive.

For the molecule `CCCN(CCC)CC(O)COc1ccccc1C(=O)Nc1ccccc1` (centres undefined), the values for the growth inhibition in assay [1] and in assay [4] were 95% (active) and 92% (active), respectively. The inhibition in assay [2] was 6%; in assay [3], -2%. For the same molecule, the result in assay [5], in assay [6], in assay [7] and in assay [8] was inactive.

Take `Cc1cc(C)c2cc(CNCCCNc3nc4ccccc4[nH]3)[nH]c2c1`: the growth inhibition in assay [1] is -2%; in assay [4], 102% (active). The inhibition in assay [2] is 32%; in assay [3], 3%. Also, the result in assay [5], in assay [6], in assay [7] and in assay [8] was inactive.
